# BL2 CD40 inh = inhibitors of CD40-induced NF-kB signaling, primary screen, BL2 cells, luciferase reporter, single point; CD40L-induced, 4 h; inhibition, % at 10 µM; 83,000 tested, 0.94% active; AID 1053188, 2014;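 active means mean inhibition of at least 50% with a set share of replicates also reaching that level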
# Hits are given with their value; – = inactive; ! = repeats disagree; [ ] = another dose, or the depositor's remark. This excerpt belongs to a sample that is enriched for hits.
SMILES,BL2 CD40 inh
COCCNC(=O)[C@@H]1[C@@H](CO)[C@@H]2Cn3c(ccc(-c4ccccc4F)c3=O)[C@@H]2N1C(=O)C1CCC1,–
Cn1ccc(=O)c2cc([N+](=O)[O-])ccc21,–
COc1ccc2nc(C)[nH]c(=O)c2c1,–
O=c1cc(-c2ccccc2)oc2cc(OCc3ccccc3)cc(O)c12,–
NC1=C(Br)C(=O)c2ncccc2C1=O,70
c1ccc2c(N3CCCC3)nc(-c3ccncc3)nc2c1,–
CCC(=O)N1CC2(C1)[C@@H](c1ccccc1)[C@@H](CO)N2CC1CC1,–
CCCCCCCC[n+]1cccc2c3ccccc3ccc21,93
CO[C@H]1CC[C@@H]2CCOc3c(C#N)cccc3C(=O)N(C)C[C@H](OC)[C@@H](C)C(=O)N(C)C[C@H]1O2,–
C[C@H](CO)N1C[C@H](C)[C@H](CN(C)C(=O)Nc2ccc3c(c2)OCO3)OCc2ccccc2-c2c(n(C)c3ccccc23)C1=O,–
C[C@@H]1CN(C)C(=O)Cc2ccccc2O[C@H]1CN(C)C,–
CCOc1ncccc1C(=O)OC(C)C(=O)Nc1ccc(Cl)cn1 (stereo unspecified),67.7
COc1ccc2c3c([nH]c2c1)[C@H](CO)N(C(=O)Nc1ccc(F)cc1)CC31CCN(C(=O)c2ccccc2F)CC1,60[25 µM]
CCOC(=O)c1c(C)c(C(=O)N2CCN(c3ccccc3)CC2)c(C)n1C,–
Cc1nc(-c2ccc(F)cc2)c(CC(=O)NCC(=O)Nc2ccc(F)c(F)c2)s1,–
Cc1cccc(OCC(=O)OC(C)C(=O)Nc2ccc(Cl)cn2)c1 (stereo unspecified),–
CC(C)NC(=O)N1C2CN(CC(F)(F)F)CC1C2c1ccc(Br)cc1 (stereo unspecified),–
C[C@@H]1CCCCO[C@@H](CN(C)Cc2ccc3c(c2)OCO3)[C@@H](C)CN([C@H](C)CO)C(=O)c2cc(NS(=O)(=O)c3cn(C)cn3)ccc2O1,–
C[C@H](CO)N1C[C@H](C)[C@H](CN(C)Cc2ccc(-c3ccccc3)cc2)OCc2cn(nn2)CCCC1=O,–
CN1c2ccc(C#Cc3cccnc3)cc2[C@H]2[C@H](CCN2C(=O)C2CCCC2)[C@H]1CO,–
COc1ccc(C(=O)/C=C/C(=O)N(CC(=O)NCCC(C)C)Cc2cccs2)c(O)c1,90
COc1ccc2[nH]c(O)c(NC(C)=O)c2c1,–
Cc1cc(C(=O)NCCCC(=O)O)c(C)o1,–
Cc1ccccc1-c1cnc2c(c1)C(=O)N([C@@H](C)CO)C[C@H](C)[C@@H](CN(C)Cc1ccccc1F)O2,–
c1c2c(cc3sc(N4CCOCC4)nc13)OCCO2,87
SMILES,BL2 CD40 inh
Cc1[nH]c2ccccc2c1CCO,–
CC(=O)c1sc2ccccc2c1OC(=O)c1ccco1,–
OC(CN1CCOCC1)Cn1c(-c2cccc(Cl)c2)nc2ccccc21 (stereo unspecified),–
CN1c2ccc(-c3cccc(C#N)c3)cc2[C@@H]2[C@@H](CCN2C(=O)C2CCCCC2)[C@@H]1CO,–
CCCC(NS(=O)(=O)c1ccc(C)cc1)C(=O)O (stereo unspecified),–
CCOC(=O)C1=C(COC(=O)c2ccccc2OC)NC(=O)NC1C (stereo unspecified),–
Cn1cnnc1SCc1ccc(C(=O)NN)cc1,–
CCOC(=O)c1c(NC(=O)CN2CCCCC2)sc(CN(C)C)c1-c1ccccc1,–
O=C(CC(F)(F)F)N1C[C@@H]2[C@H](c3ccccc31)[C@@H](CO)N2C(=O)C1CC1,–
N#C[C@@H]1N[C@@H](CO)[C@H]1c1ccc(-c2cccc(F)c2)cc1,–
C[C@@H]1CN([C@H](C)CO)C(=O)c2c(c3ccccc3n2C)-c2ccccc2CO[C@H]1CN(C)C(=O)Nc1cccc(C(F)(F)F)c1,–
CCS(=O)(=O)N1CC(=O)N2[C@H](CO)[C@@H](c3ccc(-c4ccccc4F)cc3)[C@H]2C1,–
COc1ccc2[nH]c3c(NCCCN4CCCC4=O)ncnc3c2c1,–
Cc1cccc[n+]1CCCCCCCCCC[n+]1ccccc1C,–
CCN(CC)CCn1c2ccccc2c(=O)c2c(O)ccc(O)c21,–
COCC(=O)N1[C@@H](CO)[C@@H](c2ccc(-c3ccccc3OC)cc2)C12CN(C(C)=O)C2,–
O=C(Nc1ccc(C(F)(F)F)cc1)N1C[C@@H]2N[C@H](C1)C2c1ccc(-c2cccc(F)c2)cc1 (stereo partly specified),70
Cc1nc(-c2ccc(F)cc2)c(CC(=O)N(C)CC(=O)Nc2ccc(Br)cc2C)s1,92
C[C@@H]1CN([C@@H](C)CO)C(=O)c2c(c3ccccc3n2C)-c2ccccc2CO[C@@H]1CN(C)CC1CC1,–
O=C(CN1CCC(C(=O)c2ccc3c(c2)OCCO3)CC1)NC1CCCC1,–
N#C[C@H]1[C@@H](c2ccc(C3=CCCCC3)cc2)[C@@H](CO)N1S(=O)(=O)c1ccccc1,–
C[C@H](CO)N1C[C@H](C)[C@@H](CN(C)C(=O)[C@H](C)c2ccccc2)OCc2ccccc2-c2ccccc2C1=O,–
c1ccc(-c2nc(N3CCCCCC3)c3ccccc3n2)nc1,52.6
CCOC(=O)N1CCN(Cc2ccc(O)c3ncccc23)CC1,65
O=C(Nc1ccc(Cl)cc1)N1C[C@@H]2[C@H](c3ccccc31)[C@H](CO)N2CC1CCCC1,–
SMILES,BL2 CD40 inh
CCCCCCCCCC[n+]1cccc2c3ccccc3ccc21,94
COc1ccc2c3c(n(C)c2c1)[C@H](CO)N(C(=O)C1CCOCC1)CC31CN(C(=O)C2CC2)C1,–
CCOC(=O)c1cc(-c2cccs2)[nH]n1,–
Cc1ccc2ncccc2c1[N+](=O)[O-],–
Cc1ccc(-c2cc(C(=O)NCC3(N(C)C)CCCCC3)c3ccccc3n2)o1,–
CC1CC(Nc2ccccc2)c2ccccc2N1C(=O)c1cccnc1 (stereo unspecified),–
C[n+]1c2n(c3ccccc31)N=C(c1ccc(-c3ccccc3)cc1)CS2,69.5
CNC[C@@H]1Oc2c(NC(C)=O)cccc2C(=O)N(C)C[C@H]1C,–
COc1ccc(C(=O)/C=C/C(=O)N(CC(=O)NC2CCCCC2)Cc2ccc(F)cc2)c(O)c1,38
CCN1CCN(c2nc(-c3ccccn3)nc3ccccc23)CC1,–
Cc1ccc(S(=O)(=O)CC(=O)N2CCN(c3ccc([N+](=O)[O-])cc3)CC2)cc1,–
Cc1ccc(OC(=O)CCC(=O)Oc2ccc(C)cc2C)c(C)c1,–
CN1c2ccc(-c3ccccc3)cc2[C@@H]2[C@@H](CCN2C(=O)NC2CCCCC2)[C@@H]1CO,–
CCCCC(=O)Nc1ncc([N+](=O)[O-])s1,–
O=C(c1cnccn1)N1CC[C@H]2[C@H](CO)Nc3ccc(-c4ccccc4F)cc3[C@H]21,–
O=C1/C(=C\c2ccc(Cl)c(Cl)c2)CN(C(=O)CCN2CCOCC2)C/C1=C/c1ccc(Cl)c(Cl)c1,74
c1ccc2c(c1)Sc1ccccc1-n1cnnc1-2,–
C[C@H]1CN([C@@H](C)CO)C(=O)c2ccccc2-c2ccccc2CO[C@H]1CN(C)Cc1ccc(C(=O)O)cc1,–
O=C(COC(=O)Cc1ccc(F)cc1)NC1CCCCCC1,–
C[C@H]1CCCCO[C@H](CN(C)C(=O)NC2CCCCC2)[C@@H](C)CN([C@@H](C)CO)C(=O)c2cc(N(C)C)ccc2O1,–
O=C(Nc1ccc(-c2ccccc2)cc1)[C@@H]1[C@@H](CO)[C@@H]2Cn3c(cccc3=O)[C@@H]2N1CC1CCOCC1,–
CC(C)Cc1ccc(C(C)CC2=CCC(CN(C)C)C2=O)cc1 (stereo unspecified),94
O=C(C[C@@H]1C[C@H]2c3cc(NC(=O)NC4CCCC4)ccc3O[C@H]2[C@@H](CO)O1)NCc1cccnc1,–
NC1=NN=C(c2ccc3c(c2)OCCO3)CS1,52
